# Screening data: PubChem, National Center for Advancing Translational Sciences (NCATS)
# Compounds with a hit are over-represented: about 12% of the library has one in this group of screens.
# G9a block = qHTS Assay for Inhibitors of Histone Lysine Methyltransferase G9a; Potency, µM (top dose mostly 102 µM), for inactives: at the highest dose activity, negative = inhibition, actives largely listed as inhibitors; hit rate 8.8% among 350,000; G9a H3K9 monomethylation, AlphaScreen, 2 h; further: potency means the concentration at half of the fitted maximal effect; on the % scale 0 is the no-effect control and ±100 the full control effect; nearly all actives have a fitted effect of over 75% in size
#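 G9a (20 nM) was preincubated 15 min with compound, then reacted 2 h at room temperature with 500 nM biotin-H3K9 peptide and 20 µM SAM. Monomethyl-H3K9 detected by AlphaScreen using anti-H3K9me1 antibody.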
# HP1b binding inh = HTS for Inhibitors of HP1-beta Chromodomain Interactions with Methylated Histone Tails. Chromobox protein homolog 1 (Homo sapiens), P83916. AlphaScreen HP1-beta / biotin-H3K9me3 peptide binding. Potency, µM (titrated, usually from 114 µM), for the others: at the top dose activity change, negative = inhibition, usual class: inhibitors. hit rate 0.56% among 390,000. AID 540317, 2011; further: potency means the concentration at half of the fitted maximal effect; nearly all actives have a fitted effect of over 70% in size
#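 AlphaScreen: HP1-beta (50 nM) preformed 30 min with biotin-H3(1-18)K9me3 peptide (50 nM) in PBS pH 7.4, 0.01% Tween-20. Compound added for 30 min at RT, then streptavidin donor/nickel chelate acceptor beads (10 ug/mL) for 30 min.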
# PLK1 PBD block = qHTS for Inhibitors of PLK1-PDB (polo-like kinase 1 - polo-box domain): Primary Screen; Serine/threonine-protein kinase PLK1 (Homo sapiens), P53350; Plk1 PBD binding of FITC phosphopeptide, fluorescence polarization; Potency, µM, inactives show max response, negative = inhibition, most hits filed as inhibitors; hit rate 2.8% among 360,000; AID 720504, 2013; further: potency means the concentration at half of the fitted maximal effect; series mostly up to about 57 µM; on the % scale 0 is the no-effect control and ±100 the full control effect; nearly all actives have a fitted effect of over 65% in size
# JMJD2A Tudor inh = qHTS Assay for Inhibitors of JMJD2A-Tudor Domain; hit rate 4.4% among 390,000; Potency, µM (titrated, usually from 114 µM), for the others: top-dose activity change, negative = inhibition, most hits filed as inhibitors; AlphaScreen JMJD2A-Tudor / H3K4me3 peptide binding; further: potency means the concentration at half of the fitted maximal effect; on the % scale 0 is the no-effect control and ±100 the full control effect; nearly all actives have a fitted effect of over 50% in size
# PI5P4K alpha inh = qHTS for Inhibitors of phosphatidylinositol 5-phosphate 4-kinase (PI5P4K) | Phosphatidylinositol 5-phosphate 4-kinase type-2 alpha (Homo sapiens), P48426 | PI5P4Kalpha enzyme, ADP-Glo luminescence, 60 min; hits give low values | max response, % | hit rate 1.2% among 330,000; active means max response of -50% or lower; inconclusive means between -30% and -50%; inactive means -30% or higher; further: value at the top dose of about 77 µM; on the % scale 0 is the no-effect control and ±100 the full control effect
#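 PI5P4Kalpha ADP-Glo assay; 5 microM ATP final; 60 min RT reaction; HEPES pH 7.4/EGTA/CHAPS, 5% DMSO; controls lacking substrate or enzyme; luminescent end-point.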
# BAZ2B inh = qHTS Assay for Inhibitors of BAZ2B; Bromodomain adjacent to zinc finger domain protein 2B (Homo sapiens), Q9UIF8; AlphaScreen BAZ2B-H3K14Ac peptide displacement; Potency, µM (highest dose often 114 µM), without a hit: at the highest dose activity change, negative = inhibition, usual class: inhibitors; hit rate 4.4% among 360,000; AID 504333, 2011; further: potency means the concentration at half of the fitted maximal effect; on the % scale 0 is the no-effect control and ±100 the full control effect; nearly all actives have a fitted effect of over 60% in size
# Target sequence (Q9UIF8 whole entry, looked up, the tested form may be a part): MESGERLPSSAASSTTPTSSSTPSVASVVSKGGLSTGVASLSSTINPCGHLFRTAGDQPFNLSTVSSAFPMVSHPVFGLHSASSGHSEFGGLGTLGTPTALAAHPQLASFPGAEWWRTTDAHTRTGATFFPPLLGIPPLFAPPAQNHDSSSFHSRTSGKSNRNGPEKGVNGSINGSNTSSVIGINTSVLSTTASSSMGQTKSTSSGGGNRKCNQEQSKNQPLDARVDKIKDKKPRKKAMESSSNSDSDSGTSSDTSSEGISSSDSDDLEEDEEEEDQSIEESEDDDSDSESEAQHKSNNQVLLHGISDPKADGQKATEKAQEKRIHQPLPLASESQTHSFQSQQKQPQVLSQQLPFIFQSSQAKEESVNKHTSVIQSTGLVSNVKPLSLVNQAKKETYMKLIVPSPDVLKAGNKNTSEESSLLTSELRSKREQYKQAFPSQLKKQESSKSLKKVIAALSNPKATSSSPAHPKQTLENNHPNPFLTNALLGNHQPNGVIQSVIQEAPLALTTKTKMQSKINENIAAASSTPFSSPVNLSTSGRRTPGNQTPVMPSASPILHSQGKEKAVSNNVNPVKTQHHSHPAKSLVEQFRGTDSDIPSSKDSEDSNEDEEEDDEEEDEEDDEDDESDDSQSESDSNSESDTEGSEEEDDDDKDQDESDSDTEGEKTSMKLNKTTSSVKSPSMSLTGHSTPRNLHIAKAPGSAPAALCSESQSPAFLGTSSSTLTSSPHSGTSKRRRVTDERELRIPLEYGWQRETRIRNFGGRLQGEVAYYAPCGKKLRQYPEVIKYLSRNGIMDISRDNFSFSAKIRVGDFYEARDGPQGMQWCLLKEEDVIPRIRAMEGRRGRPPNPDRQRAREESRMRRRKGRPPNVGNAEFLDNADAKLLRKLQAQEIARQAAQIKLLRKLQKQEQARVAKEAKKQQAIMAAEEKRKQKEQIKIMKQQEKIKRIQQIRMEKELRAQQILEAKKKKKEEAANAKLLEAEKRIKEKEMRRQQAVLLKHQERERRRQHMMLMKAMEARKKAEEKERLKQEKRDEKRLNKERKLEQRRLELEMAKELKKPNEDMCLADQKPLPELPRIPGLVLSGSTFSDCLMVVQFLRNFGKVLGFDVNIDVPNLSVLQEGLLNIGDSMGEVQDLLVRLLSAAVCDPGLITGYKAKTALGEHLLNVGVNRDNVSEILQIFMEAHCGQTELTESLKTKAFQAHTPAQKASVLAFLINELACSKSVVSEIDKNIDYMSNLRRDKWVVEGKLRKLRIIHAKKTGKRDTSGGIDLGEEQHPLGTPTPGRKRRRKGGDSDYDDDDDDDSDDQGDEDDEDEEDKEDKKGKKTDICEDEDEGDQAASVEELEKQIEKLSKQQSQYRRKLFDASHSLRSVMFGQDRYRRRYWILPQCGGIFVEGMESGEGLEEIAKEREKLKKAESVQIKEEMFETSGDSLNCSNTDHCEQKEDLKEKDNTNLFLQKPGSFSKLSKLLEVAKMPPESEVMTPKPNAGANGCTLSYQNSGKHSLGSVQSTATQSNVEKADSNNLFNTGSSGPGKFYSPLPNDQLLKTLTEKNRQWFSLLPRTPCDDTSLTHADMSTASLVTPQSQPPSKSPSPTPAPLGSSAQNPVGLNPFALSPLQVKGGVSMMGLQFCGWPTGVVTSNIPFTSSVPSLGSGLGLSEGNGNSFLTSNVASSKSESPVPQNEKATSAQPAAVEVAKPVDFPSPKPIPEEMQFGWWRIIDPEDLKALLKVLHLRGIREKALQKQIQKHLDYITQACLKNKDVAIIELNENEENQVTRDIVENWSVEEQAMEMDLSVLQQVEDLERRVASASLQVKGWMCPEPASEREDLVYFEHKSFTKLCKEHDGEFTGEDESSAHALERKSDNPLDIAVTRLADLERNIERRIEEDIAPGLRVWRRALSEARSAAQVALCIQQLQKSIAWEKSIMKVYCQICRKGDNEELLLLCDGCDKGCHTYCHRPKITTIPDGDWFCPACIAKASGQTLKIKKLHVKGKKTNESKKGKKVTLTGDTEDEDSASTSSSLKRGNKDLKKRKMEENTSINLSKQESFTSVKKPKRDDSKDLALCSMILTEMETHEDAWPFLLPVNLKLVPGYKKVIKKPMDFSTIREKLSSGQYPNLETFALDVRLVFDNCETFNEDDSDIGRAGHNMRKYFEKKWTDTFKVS
#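 AlphaScreen displacement of biotin-H3(5-23)K14Ac peptide (50 nM final) from BAZ2B (50 nM final) in PBS pH 7.4, 0.01% Tween-20; complex preformed 30 min RT, then compounds (top 110 uM) 30 min RT, beads 20 min dark.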
# Starred values were filed as active, the others as inactive; ? = inconclusive; . = not tested or not shown; [ ] = another dose, or the depositor's remark. Unless noted, the call rests on the fitted dose curve; in most records, active means well fitted curve in the direction sought with a large enough effect; inconclusive means small, poorly fitted or top-dose-only effect, or another doubt; inactive means no such curve, though single readings can be large; an effect the other way counts as inactive or inconclusive.
SMILES,G9a block,HP1b binding inh,PLK1 PBD block,JMJD2A Tudor inh,PI5P4K alpha inh,BAZ2B inh
Cc1cc(C)cc(NC(=O)CSc2ccc(-c3ccco3)nn2)c1,25µM*,-2%,?,-23%,-22,?
CS(=O)(=O)/C(C#N)=C\c1cnc(S(=O)(=O)c2ccccc2)s1,1µM*,.,.,.,.,50µM*
COc1ccc(-c2cc(NC=O)c3ncc(-c4ccc(OC)c(OC)c4)n3c2)cc1,.,.,-21%,.,-51*,.
COC(=O)C1=C(NC(C)=O)CCS1,?,18%,-6%,-18%,8,3%
CC(C)CC1NC(=O)c2cc3ccccc3cc2-n2c1nc1cc(Cl)ccc1c2=O (stereo not drawn),.,.,-4%,.,0,.
C[C@H]1CN([C@@H](C)CO)C(=O)CCCn2nncc2CO[C@@H]1CN(C)Cc1ccncc1,.,.,?,.,-1,.
Cc1cc(O)cc2c1C1CCC3(C)C(=O)CCC3C1C=C2 (stereo not drawn),.,10%,0%,-19%,5,.
Cc1c(S(=O)(=O)c2ccccn2)c(N)n(Cc2cccc(Cl)c2)c1C,28µM*,37%,-13%,-25%,-11,-30%
COc1cc(Nc2ncc3c(n2)CCN(Cc2cc(F)cc(F)c2)C3)cc(OC)c1,-28%[59 µM],8%,.,-22%,.,?
COc1cc2c(cc1OC)CN(C(=O)c1cc(S(=O)(=O)N3CCOCC3)ccc1C)CC2,12%[12.7 µM],14%,-6%,-12%,2,10%
c1ccc(OCc2nn3c(-c4ccco4)nnc3s2)cc1,50µM*,25%,-11%,-25%,.,-8%
COc1ccc(-c2cc(C(F)(F)F)n3nc(C(=O)Nc4cccc(Cl)c4Cl)cc3n2)cc1OC,?,44%,.,-12%,.,3%
CC(C)(C)C(=O)NCC12C=CC(O1)C1C(=O)N(c3ccccc3)C(=O)C12 (stereo not drawn),1.6µM*,?,-16%,56µM*,.,-2%
Cc1cc(OCC(=O)OCC(=O)N(C)c2c(N)n(Cc3ccccc3)c(=O)[nH]c2=O)ccc1Cl,6.3µM*,44%,2%,-12%,11,-4%
O=C1/C(=C/c2ccco2)N=C(N2CCCCC2)N1c1ccccc1,?,0%,-1%,-25%,2,79µM*
CCOc1ccc(C(=O)c2cn(CC(=O)Nc3cc(OC)cc(OC)c3)c3ccc(F)cc3c2=O)cc1,?,26%,.,-33%,.,89µM*
NC(=O)c1cccc(-c2coc3c(C(=O)NCc4ccccc4)cccc23)c1,.,.,-5%,.,-3,.
COc1ccc(-n2cc(CNCCc3ncc(C)[nH]3)c(-c3ccccc3Cl)n2)cc1,35µM*,30%,-1%,-28%,3,?
CC(=O)Oc1ccccc1C(=O)C=Cc1cccc([N+](=O)[O-])c1,.,-18%,?,?,4,.
CCOC(=O)C1=C(C)N(CCCC(=O)O)C(=O)NC1c1ccc(Cl)cc1Cl (stereo not drawn),11%,58%,-4%,1%,-98*,1%
Cc1c(C(=O)N2CCCCC2)c(S(=O)(=O)N2CCC(C)CC2)c(C)n1C,-8%,-4%,21µM*,?,-5,-14%[57.1 µM]
CC(NC(=O)Cc1ccccc1F)c1ccc(F)cc1 (stereo not drawn),13%,-4%,24µM*,-5%[11.4 µM],-2,-16%
N#Cc1ccc(-c2nc3c4ccccc4ccn3c2Cc2cccc(Cl)c2)cc1,.,.,0%,.,3,.
Cc1c(C(=O)NC2CC2)oc2ccccc12,-5%[12.7 µM],25%,-10%,-9%,-5,-6%
Cc1nn(-c2ccccc2)c(Cl)c1C(=O)OCC(=O)NCCc1ccc(S(N)(=O)=O)cc1,50µM*,21%,1%,-17%,25,-24%
COC(=O)C1=C(C)N(c2cccc(C)c2)C(=O)/C1=C\c1cccs1,11µM*,?,-12%,?,11,10µM*
